In PubChem BioAssay AID504834 (National Center for Advancing Translational Sciences (NCATS), 2011):
The campaign covered roughly 320,000 compounds. About 22,000 (6.9%) were called active. Inconclusive results (about 27%) are left out. Calls follow the shape of the dose curve; as a rule, active = well fitted inhibition curve with a large enough effect; inconclusive = small, poorly fitted or top-dose-only effect, or another doubt; inactive = no such curve, though single readings can be large or run the other way. Many of the other results were omitted from the sample, so actives are more common in it than they were.

assay: Primary qHTS for delayed death inhibitors of the malarial parasite plastid, 96 hour incubation; details: P. falciparum luciferase reporter growth; series mostly up to 28.7 µM; activity change, negative = inhibition: at the top concentration
Text: The goal of this screen is to discover new antimalarial compounds that act by inhibiting the development of the apicoplast in the malarial parasite Plasmodium falciparum. The biochemical processes that make this organelle essential for erythrocytic stage parasites are not well understood. However, antibiotics such as azithromycin and tetracycline, which target the apicoplast translational machinery, have a potent antimalarial effect.
We have developed a cell-based assay that measures parasite growth based on the expression of an integrated copy of a firefly luciferase reporter. To detect small molecules that cause this "delayed death" phenotype, erythrocytes infected with the luciferase-expressing parasites were incubated with compounds for either one or two generations, corresponding to 48 and 96 hours, respectively. Compounds that inhibit parasite growth in the second generation, but not the first, should be enriched in antimalarials that target the apicoplast. Growth inhibition is detected by a decrease in luciferase activity.
Assay Provider: David Fidock and Eric Ekland, Columbia University
Keywords: NIH Roadmap, MLPCN, MLI, MLSMR, qHTS, NCGC, qHTS, malaria, luciferase, viability
Four microliters of infected erythrocytes (2% hematocrit, 0.05% parasitemia final concentration) in culture medium were dispensed and the plates incubated for 96 hours at 37 C in 5% CO2. Two microliters of luciferase detection reagent was added and luminescence was detected by a ViewLux (PerkinElmer) reader.
% is scaled to controls: 0 for no effect and ±100 for the full control effect; potency is read from the fitted curve at half-maximal effect.

Row | Compound | activity change, negative = inhibition | Potency
1 | CC(C)Sc1ncnc2c1cnn2-c1ccccc1 | -5.57% (inactive) | –
2 | Cc1ccc(S(=O)(=O)N2CCCCC2)cc1NC(=O)c1cccnc1 | 4.25% (inactive) | –
3 | COC(=O)c1ccc(CNC(=O)c2ccc3oc(C(C)C)nc3c2)cc1 | 18.4% (inactive) | –
4 | COc1ccc(N2CCN(C(=O)c3cccs3)CC2)cc1 | – | 13.1 µM (active)
5 | Cc1ccc(SCCSc2ncccn2)cc1 | 175% (inactive) | –
6 | CCOC(=O)CSc1nc2c(c(=O)n(Cc3ccccc3Cl)c(=O)n2C)n1C | 12.3% (inactive) | –
7 | CCC(C)C(=O)Nc1ccccc1N1CCN(c2ccc(F)cc2)CC1 (stereo not given) | 14.6% (inactive) | –
8 | COc1ccc(SC[C@H](Cc2ccccc2)N2CCN(CCc3ccccc3)CCC2=O)cc1 | – | 4.65 µM (active)
9 | O=C(NC1CCCC1)C(=O)c1c[nH]c2ccccc12 | 4.04% (inactive) | –
10 | CCOC(=O)N1CCN(C(=O)c2ccc(CN(c3ccc(C)c(C)c3)S(C)(=O)=O)cc2)CC1 | -3.85% (inactive) | –
11 | CCC1CCC2(CC1)NC(=O)N(CC(=O)Nc1ccc(OC)cc1)C2=O (stereo not given) | 29.4% (inactive) | –
12 | Cc1cc(C)c2c(=O)[nH]c(SCC(=O)Nc3ccc(Br)cc3)nc2n1 | -7.23% (inactive) | –
13 | CCC1(c2ccccc2)NC(=O)N(CC(=O)Nc2ccccc2C(=O)NC2CCCC2)C1=O (stereo not given) | -8.21% (inactive) | –
14 | Cc1ccc(CNC(=O)CC(NC(=O)c2ccccc2)c2ccccc2)cc1 (stereo not given) | -14.6% (inactive) | –
15 | O=C(NNC(=O)c1cc(-c2ccccc2Cl)nc2ccccc12)c1csc(N2CCOCC2)n1 | -6.34% (inactive) | –
16 | O=C1[C@@H]2C(Cc3ccc(O)cc3)NC3(C(=O)Nc4ccc(F)cc43)[C@@H]2C(=O)N1c1ccc(F)cc1 (stereo not given in full) | -3.79% [at 5.75 µM] (inactive) | –
17 | CCOC(=O)c1cc(=O)c2ccc(OCc3ccccc3)cc2o1 | 27.5% (inactive) | –
18 | Cc1c(S(=O)(=O)NCc2ccccc2)c(=O)n(C)c(=O)n1C | 11.9% (inactive) | –
19 | CC(C)Nc1ccc(-n2nc3ccccc3[n+]2[O-])cc1 | -11.5% (inactive) | –
20 | COc1ccc(N(C)S(=O)(=O)c2cccc3nsnc23)cc1 | 24.7% (inactive) | –
21 | COc1ccc(CCNC(=O)C2CCN(c3nn4c(=O)cc(C)nc4s3)CC2)cc1OC | 48.4% (inactive) | –
22 | O=C(O)CCCN1C(=O)C2C3c4ccccc4C(c4ccccc43)[C@@H]2C1=O (stereo not given in full) | 9.24% (inactive) | –
23 | CCCCNC(=O)c1onc(CSc2cccc(OC)c2)c1C(=O)O | 22.1% (inactive) | –
24 | O=C(CCCN1C(=O)/C(=C\c2ccco2)SC1=S)Nc1cccc2ccccc12 | 10.4% (inactive) | –
25 | O=c1cc(N2CCN(Cc3ccccc3)CC2)c(-c2ccccc2)n[nH]1 | 6.44% (inactive) | –

Row | Compound | activity change, negative = inhibition | Potency
26 | COC(=O)c1ccc(COc2ccc(C#N)cc2)o1 | -24.3% (inactive) | –
27 | CCCOc1ccc(Cc2c(O)nc(SC)[nH]c2=O)cc1C | -14.5% (inactive) | –
28 | CCOc1ccc(S(=O)(=O)N2CCCCC2)cc1NC(=O)CN1CCCC1c1cccs1 (stereo not given) | – | 4.65 µM (active)
29 | CCOc1ccc(/C=N\NC(=O)c2c(C)nc3cc(C)ccn23)cc1 | 10.6% (inactive) | –
30 | Cc1ccc(-n2c(C)cc(/C=N/Nc3ccc([N+](=O)[O-])cn3)c2C)c(C)c1 | – | 10.4 µM (active)
31 | CN(C)S(=O)(=O)N1CCC(Oc2cccc(C(=O)NCCCC3CCCC3)c2)CC1 | 22% (inactive) | –
32 | N#CC(C#N)=CN=c1ccn(Cc2ccc(Cl)cc2Cl)cc1 | – | 1.17 µM (active)
33 | Cc1ccc(NC(=O)NNC(=O)c2sccc2-n2cccc2)cc1 | 42.9% (inactive) | –
34 | COCCCN1C(=O)C(=O)/C(=C(/O)c2ccc(S(=O)(=O)N3CCOCC3)cc2)C1c1ccc(F)cc1 (stereo not given) | 2.37% (inactive) | –
35 | CCCCn1c(N)c(N2CCOCC2)c(=O)n(CC(=O)NCCc2ccccc2)c1=O | 15.5% (inactive) | –
36 | Cc1ccc(C)c(NC(=O)C(c2ccccc2)N2CCN(CC(=O)NC3CC3)CC2)c1 (stereo not given) | – | 14.7 µM (active)
37 | COc1ccccc1NS(=O)(=O)c1ccc(C)c(C(=O)NCC(c2ccco2)N(C)C)c1 (stereo not given) | -7.32% (inactive) | –
38 | CC(C)C[C@@H](CO)N1CCN(Cc2ccc(O)cc2)CCC1=O | 78.9% (inactive) | –
39 | CN1CCC(CN)(N2CCN(c3ccccc3)CC2)CC1 | – | 11.7 µM (active)
40 | CCc1cccc(C)c1NS(=O)(=O)c1c(C)nc2sccn2c1=O | 0.376% (inactive) | –
41 | COc1ccc(COC(=O)c2ccc(Cl)c(S(=O)(=O)N3CCOCC3)c2)cc1F | – | 14.7 µM (active)
42 | S=C(Nc1cccc(Cl)c1)Nc1ccc2c(c1)OCCO2 | 0% (inactive) | –
43 | Cc1ccc(OCC(=O)Nc2ccc3oc(=O)ccc3c2)cc1C | 11.3% (inactive) | –
44 | CCC(=O)Nc1sc(C(=O)N2CCCCC2)c(C)c1C#N | – | 14.7 µM (active)
45 | CCCc1nnc(SCC(=O)Nc2ccc(C(=O)OCC)cc2)o1 | – | 0.147 µM (active)
46 | Cn1c(=O)c2c(nc(SCC(=O)Nc3ccccc3N3CCCCC3)n2C)n(C)c1=O | -18.4% (inactive) | –
47 | CCO[C@H]1OC(C(=O)N2CCN(Cc3ccccc3)CC2)=C[C@@H](c2cn(C(C)=O)c3ccccc23)[C@@H]1CCCO | – | 9.28 µM (active)
48 | Cc1cccc([C@H](C)c2cnc[nH]2)c1C | – | 4.26 µM (active)
49 | COc1ccc(OCC(=O)Nc2ccc(NC(=O)c3ccco3)c(C)c2)cc1 | -10.7% (inactive) | –
50 | C/C(N)=C(/C#N)C(=O)COC(=O)C1=NN(c2ccccc2)C(=O)CC1 | 30% (inactive) | –

Row | Compound | activity change, negative = inhibition | Potency
51 | O=C(NCCCN1CCOCC1)c1ccc([N+](=O)[O-])cc1[N+](=O)[O-] | 18.7% (inactive) | –
52 | S=C(NCCc1ccccc1)NCC1CCCO1 (stereo not given) | 8.12% (inactive) | –
53 | CCOc1ccc(S(=O)(=O)N2CCC(C(=O)OCc3ccc(OC)cc3)CC2)cc1 | -38.3% (inactive) | –
54 | CSCCC(NC(=O)c1ccccc1)C(=O)N1CCCCCCC1 (stereo not given) | -26.5% (inactive) | –
55 | CCNCc1cc2cc(C)ccc2[nH]c1=O | -11.6% (inactive) | –
56 | O=C(COC(=O)c1ccc2ncsc2c1)Nc1ccc(Cl)cc1 | 47.8% (inactive) | –
57 | COc1ccc(-n2c(O)c(C=NCC(c3ccco3)N3CCCC3)c3ccccc3c2=O)cc1OC (stereo not given) | – | 10.4 µM (active)
58 | CC(C)[C@H](NC(=O)N1CC(=O)Nc2ccccc21)C(=O)N[C@@H](Cc1c[nH]c2ccccc12)C(=O)O | -23.4% (inactive) | –
59 | O=S(=O)(/C=C/c1ccccc1)N1CCNCC1 | -0.204% (inactive) | –
60 | CC(=O)NS(=O)(=O)c1ccc(N/C(N)=N/c2nc(C)cc(C)n2)cc1 | -8.97% (inactive) | –
61 | COc1ccc(CCNC(=O)CN2C(=O)CCSc3ccccc32)c(OC)c1 | -12.9% (inactive) | –
62 | COc1ccccc1OCC(O)CN1CCOCC1 (stereo not given) | -29% (inactive) | –
63 | C=CCn1c(SCC(=O)NCCCO)nc2sc3c(c2c1=O)CCC3 | 44.6% (inactive) | –
64 | Cn1c(N)c(C(=O)COC(=O)C23CC4CC(CC(C4)C2)C3)c(=O)n(C)c1=O | – | 14.7 µM (active)
65 | CCCCCN(C(=O)CCC(=O)OCC(=O)NCc1ccc(OC)cc1)c1c(N)n(CCCC)c(=O)[nH]c1=O | 26.9% (inactive) | –
66 | O=C(COC(=O)Cc1ccccc1F)NCCc1ccccc1 | 12.9% (inactive) | –
67 | O=C(Nc1cccc(-c2cccc(Cl)c2)c1)C1CCN(C2CCC2)CC1 | – | 10.4 µM (active)
68 | Cc1ccc(COC(=O)CN2C(=O)NC3(CCCC3)C2=O)cc1 | 2.02% (inactive) | –
69 | CCCCC(=O)Nc1nc(C)c(-c2csc(Nc3ccc(Cl)cc3)n2)s1 | – | 3.29 µM (active)
70 | Cc1ccc(-n2c(SCC(=O)N3CCC(C(=O)O)CC3)nc3ccccc3c2=O)cc1C | 180% (inactive) | –
71 | CCCCC(=O)N/N=C(\C)CC(=O)Nc1cc(Cl)ccc1OC | 124% (inactive) | –
72 | CCCCn1c(SCC(=O)N2CCC(C(=O)OCC)CC2)nc2cc(S(N)(=O)=O)ccc21 | – | 13.1 µM (active)
73 | Oc1c(C=Nc2cccc3nsnc23)ccc2ccccc12 | 0% (inactive) | –
74 | CN(C(=O)CSc1nnnn1-c1ccccc1)C1CCCCC1 | 1.42% [at 5.75 µM] (inactive) | –
75 | O=C(c1cccc([N+](=O)[O-])c1)N1CCN(Cc2ccccc2)CC1 | -4.42% (inactive) | –

Row | Compound | activity change, negative = inhibition | Potency
76 | CCN1C(=NCC(C)C)N[C@@H](CCc2ccccc2)[C@H](C(=O)NCC(C)C)[C@H]1C | 35.7% (inactive) | –
77 | O=C(NCCCN1CCCCCC1)c1ccc(N2CCCC2=O)cc1 | – | 2.33 µM (active)
78 | O=S(=O)(c1ccc(Br)cc1)n1ccc2ccccc21 | – | 2.62 µM (active)
79 | CCc1cccc(C)c1NC(=O)COC(=O)CC1CCCC1 | 12.5% (inactive) | –
80 | COc1ccccc1C(=O)N/C(=C/c1ccco1)C(=O)Nc1ccc(C(=O)O)cc1 | 7.14% (inactive) | –
81 | COC(=O)[C@H](CC(C)C)NC(=O)N1CCCCC1C (stereo not given in full) | -9.64% (inactive) | –
82 | CCN(CC(=O)Nc1c(F)cccc1F)C(=O)c1ccc(-c2ccccc2)cc1 | 48.3% (inactive) | –
83 | Cc1cc(C(=O)NC2CCN(Cc3ccccc3)CC2)n[nH]1 | 57.9% (inactive) | –
84 | COc1ccc(NS(=O)(=O)c2ccc(Oc3c(C#N)cccc3C#N)cc2)cc1 | -11% (inactive) | –
85 | Cn1c(CO)cnc1SCc1ccccc1 | 33.8% (inactive) | –
86 | COc1ccc(N2C(=O)C3CCCN3C2c2cccc(OC)c2)cc1 (stereo not given) | 7.91% (inactive) | –
87 | O=[N+]([O-])c1cc(S(=O)(=O)CCCN2CCOCC2)ccc1F | – | 10.4 µM (active)
88 | c1n[nH]c(NCc2ccc3c(c2)OCO3)n1 | 2.18% [at 5.75 µM] (inactive) | –
89 | Cc1cc(-c2ccc(/C=N/n3cnnc3)o2)c([N+](=O)[O-])cc1C | 7.32% (inactive) | –
90 | O=C(N/N=C\C1CC=CCC1)c1ccc(Br)o1 (stereo not given) | 2.65% (inactive) | –
91 | CCn1c(CC(=O)Nc2ccccc2C)nnc1SCC(=O)NC1=NCCS1 | 12.2% (inactive) | –
92 | c1ccc2c(c1)CCc1snnc1-2 | -21.5% (inactive) | –
93 | CCOC(=O)CN(C)S(=O)(=O)c1ccc(-c2cc(C(=O)OC)sc2C(F)(F)F)cc1 | 9.24% (inactive) | –
94 | COc1ccc(N2CC(C(=O)NCCS(=O)(=O)N3CCN(c4ccccc4)CC3)CC2=O)cc1 (stereo not given) | 107% (inactive) | –
95 | CC12CN3CCN(CC(C3)/C1=N\NC(=O)c1ccccc1N)C2 | 104% (inactive) | –
96 | COc1ccc(/C=C2\SC(=S)N(CCC(=O)Nc3cccc(C(=O)O)c3)C2=O)cc1OC | -1.21% (inactive) | –
97 | CC1(C)O[C@@H]2[C@H](O1)[C@@H](CO)O[C@H]2n1c(N2CCCCC2)nc2c(N)ncnc21 | 8.05% (inactive) | –
98 | Cc1cc(C)c(C#N)c(SCC(=O)N(CC(C)C)C2CCS(=O)(=O)C2)n1 (stereo not given) | -12.5% (inactive) | –
99 | COCCOC1CCN(C(=O)c2ccc(OC)c(OC3CCN(C(C)C)CC3)c2)CC1 | -50.9% (inactive) | –
100 | Cc1cccc2cc(CN(Cc3cccs3)C(=S)NCc3ccco3)c(=O)[nH]c12 | -21.7% (inactive) | –
